The values that follow come from the supplement of paper PMC12819154, “High-throughput peptide-centric local stability assay extends protein–ligand identification to membrane proteins, tissues and bacteria” (Nature Structural & Molecular Biology, 2025).

Common to all, as to assay: log2 fold change of tryptic peptide abundance, ligand vs vehicle (limited proteolysis) (log2 ratio); higher = more trypsin-susceptible (destabilized)
For one assay, the target named is T1, UniProt P02918.
T1 sequence (whole entry): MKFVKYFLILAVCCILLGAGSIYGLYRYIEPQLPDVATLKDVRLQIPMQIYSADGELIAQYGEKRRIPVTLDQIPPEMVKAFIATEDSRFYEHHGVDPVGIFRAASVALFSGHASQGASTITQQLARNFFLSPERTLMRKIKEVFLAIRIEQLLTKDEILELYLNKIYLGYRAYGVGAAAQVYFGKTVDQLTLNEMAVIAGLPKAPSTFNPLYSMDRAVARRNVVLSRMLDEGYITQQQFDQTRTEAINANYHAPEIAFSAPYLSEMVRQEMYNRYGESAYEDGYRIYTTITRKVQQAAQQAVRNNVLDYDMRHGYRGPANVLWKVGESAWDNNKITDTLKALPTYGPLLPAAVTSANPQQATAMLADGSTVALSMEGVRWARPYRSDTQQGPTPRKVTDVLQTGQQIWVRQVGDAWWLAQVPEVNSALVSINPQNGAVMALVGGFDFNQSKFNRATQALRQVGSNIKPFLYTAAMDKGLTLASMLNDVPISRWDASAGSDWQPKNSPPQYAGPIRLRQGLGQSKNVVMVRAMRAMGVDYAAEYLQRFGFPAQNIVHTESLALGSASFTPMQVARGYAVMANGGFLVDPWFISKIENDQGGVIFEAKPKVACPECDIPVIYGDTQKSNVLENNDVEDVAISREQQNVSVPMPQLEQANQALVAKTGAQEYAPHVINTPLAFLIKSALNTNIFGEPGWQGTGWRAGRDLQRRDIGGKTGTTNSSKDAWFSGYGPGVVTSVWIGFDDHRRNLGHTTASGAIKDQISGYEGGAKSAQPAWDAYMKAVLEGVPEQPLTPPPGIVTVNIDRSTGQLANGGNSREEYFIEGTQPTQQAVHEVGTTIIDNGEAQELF
Particulars: peptide sequence: NSPPQYAGPIR; peptide start residue: 506; ligand concentration: 10 uM; sample: E. coli crude lysate.

The next assay deals with T2, UniProt P02919.
T2 sequence (whole entry): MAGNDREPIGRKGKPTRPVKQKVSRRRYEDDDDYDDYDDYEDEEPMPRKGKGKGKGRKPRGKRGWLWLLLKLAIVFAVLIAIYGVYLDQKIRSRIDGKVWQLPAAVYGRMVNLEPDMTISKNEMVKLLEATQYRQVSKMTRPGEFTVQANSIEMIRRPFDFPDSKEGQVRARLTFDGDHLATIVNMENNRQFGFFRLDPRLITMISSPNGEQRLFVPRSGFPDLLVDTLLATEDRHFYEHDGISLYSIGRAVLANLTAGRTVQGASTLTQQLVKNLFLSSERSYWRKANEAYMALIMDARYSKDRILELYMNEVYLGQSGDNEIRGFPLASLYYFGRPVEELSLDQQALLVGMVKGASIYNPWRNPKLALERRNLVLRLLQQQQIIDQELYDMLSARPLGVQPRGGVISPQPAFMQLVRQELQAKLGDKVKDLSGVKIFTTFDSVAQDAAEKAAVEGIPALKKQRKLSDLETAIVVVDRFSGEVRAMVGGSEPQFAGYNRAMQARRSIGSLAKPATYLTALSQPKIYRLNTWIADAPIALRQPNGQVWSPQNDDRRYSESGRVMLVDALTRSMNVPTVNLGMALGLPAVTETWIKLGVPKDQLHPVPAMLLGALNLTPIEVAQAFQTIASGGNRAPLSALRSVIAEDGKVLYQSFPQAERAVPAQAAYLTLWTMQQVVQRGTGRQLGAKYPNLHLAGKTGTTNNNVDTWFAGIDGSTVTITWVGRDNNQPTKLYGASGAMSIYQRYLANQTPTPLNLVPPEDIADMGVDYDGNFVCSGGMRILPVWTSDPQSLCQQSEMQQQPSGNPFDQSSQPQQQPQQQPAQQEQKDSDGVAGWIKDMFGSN
The conditions noted are these: peptide sequence: QPNGQVWSPQNDDRR; peptide start residue: 542; ligand concentration: 10 uM; sample: E. coli crude lysate.

The next assay deals with UniProt P24228. The conditions noted are these: peptide sequence: AGLHQAGVDGK; peptide start residue: 403; ligand concentration: 10 uM; sample: E. coli crude lysate.
The target in another assay is T3, UniProt P77754.
T3 sequence (whole entry): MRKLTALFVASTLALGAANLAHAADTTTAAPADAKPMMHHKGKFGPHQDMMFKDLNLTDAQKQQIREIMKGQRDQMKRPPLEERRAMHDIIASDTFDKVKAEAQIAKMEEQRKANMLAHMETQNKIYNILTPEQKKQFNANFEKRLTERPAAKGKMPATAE
The conditions noted are these: peptide sequence: DLNLTDAQK; peptide start residue: 54; ligand concentration: 10 uM; sample: E. coli crude lysate.

Chain of UniProt P24228 (P24228 whole entry): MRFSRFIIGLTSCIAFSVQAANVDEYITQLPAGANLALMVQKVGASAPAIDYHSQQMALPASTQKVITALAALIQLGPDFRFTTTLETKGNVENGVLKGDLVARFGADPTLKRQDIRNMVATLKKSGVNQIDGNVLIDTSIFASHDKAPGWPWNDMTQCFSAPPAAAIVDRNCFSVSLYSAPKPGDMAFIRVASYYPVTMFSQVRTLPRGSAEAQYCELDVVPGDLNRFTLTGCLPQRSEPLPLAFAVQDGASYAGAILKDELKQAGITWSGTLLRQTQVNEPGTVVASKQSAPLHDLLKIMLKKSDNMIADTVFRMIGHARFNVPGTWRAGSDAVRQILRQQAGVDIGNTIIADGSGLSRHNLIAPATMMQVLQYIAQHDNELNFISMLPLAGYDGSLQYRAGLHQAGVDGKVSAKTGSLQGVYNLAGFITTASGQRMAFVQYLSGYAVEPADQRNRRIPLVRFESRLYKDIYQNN

`CC1(C)S[C@@H]2[C@H](NC(=O)[C@H](N)c3ccccc3)C(=O)N2[C@H]1C(=O)O` [ampicillin]: the log2 fold change is -1.56 with UniProt P02918, 1.86 with UniProt P02919, -3.07 with UniProt P24228 and -0.675 with UniProt P77754.
